# Data as given in ChEMBL document CHEMBL3988442, “University of Dundee, Small-Polar-MMV Screening Library” (2021).
# The whole screen tested about 69,000 compounds, of which about 1,000 (1.4%) showed an effect of 50% or more. Shown is part of a subset that was picked to be rich in strong results.
# Tested on: Leishmania donovani
# Test: Leishmania intramacrophage assay
# Format: functional, organism-based
# Parameters: scale not given: in the data most compounds retested in dose-response had high values
structure (smiles),measurement,setting,value
Cc1nc2cc(CNC(=O)C3CC(=O)N(CCN(C)C)C3)ccc2n1C (stereo not given),Percent Effect,"30.3 µM, […]",7.725%
CC(C)c1cc(C(=O)O)nc2[nH]c(=O)[nH]c(=O)c12,Percent Effect,"30.3 µM, […]",-5.63%
CCCc1nc(CN2CCCN(Cc3nccn3C)CC2)no1,Percent Effect,30 µM,36.47%
O=C(c1ccc[nH]1)N1CCc2ccc(S(=O)(=O)N3CCOCC3)cc2C1,Percent Effect,"30.3 µM, […]",-1.46%
O=C(c1cc[nH]n1)N1CCc2ccc(S(=O)(=O)N3CCOCC3)cc2C1,Percent Effect,"30.3 µM, […]",52.38%
O=C(c1ccc[nH]1)N1CCc2cc(S(=O)(=O)N3CCOCC3)ccc2C1,Percent Effect,"30.3 µM, […]",17.1%
CCc1noc(CNc2nc(-c3cccnc3)nc3c2CCNCC3)n1,Percent Effect,"30.3 µM, […]",27.11%
CC(O)CNc1nc(-c2cccnc2)nc2c1CCC2 (stereo not given),Percent Effect,"30.3 µM, […]",13.01%
c1cncc(-c2nc3c(c(NCC4(c5ccncc5)CC4)n2)CCC3)c1,Percent Effect,"30.3 µM, […]",33.94%
CN(CC1CCCO1)c1nc(-c2cccnc2)nc2c1CCNCC2 (stereo not given),Percent Effect,"30.3 µM, […]",34.58%
Cl.NC1CCc2nc(-c3cccnc3)nc(Nc3ccc(F)cc3)c2C1 (stereo not given),Percent Effect,"30.3 µM, […]",94.83%
CNS(=O)(=O)CC(=O)NC(C)Cc1ccc(-c2ccccc2)cc1 (stereo not given),Percent Effect,"30.3 µM, […]",32.54%
CN(CCN(C)S(=O)(=O)CC1CCOCC1)c1ccccc1,Percent Effect,"30.3 µM, […]",4.21%
Fc1ccccc1NCc1nc2n(n1)CCCCC2,Percent Effect,"30.3 µM, […]",-12.91%
O=C(Nc1ccccc1)C1=CC2(CCNCC2)c2ccccc21,Percent Effect,"30 µM, 30.03 µM",52.55%
O=C(C1=CC2(CCNCC2)c2ccccc21)N1CCCC1,Percent Effect,"30 µM, 30.03 µM",-18.75%
CC(=O)N1CCC2(C=C(C(=O)NC3CC3)c3ccccc32)CC1,Percent Effect,"30.3 µM, […]",1.849%
Cc1nn(CCn2ccnc2-c2cc3n(n2)CCCNC3)c(C)c1Cl,Percent Effect,"30 µM, 30.03 µM",27.54%
COc1ccc(CN2CCCCCC2c2cccs2)c(OC)c1 (stereo not given),Percent Effect,"30.3 µM, […]",16.39%
Cc1nc(C2CCCN(C(=O)c3cc(-c4ccccc4)[nH]n3)C2)no1 (stereo not given),Percent Effect,"30.3 µM, […]",9.064%
CC(C)CCN1CC2(CCN(C(=O)C3(C)CCCCO3)CC2)OC1=O (stereo not given),Percent Effect,"30.3 µM, […]",6.725%
COc1ccc(C2=Nn3c(CCN)nnc3-c3ccccc3C2)cc1,Percent Effect,"30.3 µM, […]",89.23%
COc1ccc(C2=Nn3c(CN)nnc3-c3ccccc3C2)cc1,Percent Effect,"30.3 µM, […]",36.2%
COc1ccc(C2=Nn3c(CCCN)nnc3-c3ccccc3C2)cc1,Percent Effect,"30.3 µM, […]",30.64%
CC(=O)N1CCc2c(nc(N(C)C)nc2NCCCn2ccnc2)C1,Percent Effect,"30.3 µM, […]",-10.69%
CN(C)CCN1C[C@@H]2CN(C(=O)C3CCOC3)C[C@@H]2C1=O.O=C(O)C(F)(F)F (stereo not given in full),Percent Effect,"30.3 µM, […]",-26.31%
Cc1cc(C(=O)N2CCC3(CCC(=O)N(CC(N)=O)C3)CC2)ccc1O,Percent Effect,"30.3 µM, […]",11.98%
Cc1ccc(S(N)(=O)=O)cc1C(=O)NC1CCCC1,Percent Effect,"30.3 µM, […]",54.24%
CC(=O)N1CCC(NC(=O)c2cc(S(N)(=O)=O)ccc2C)CC1,Percent Effect,"30.3 µM, […]",-1.924%
Cc1ccc(S(N)(=O)=O)cc1C(=O)NC1CCCN(C)C1 (stereo not given),Percent Effect,"30.3 µM, […]",17.05%
CNC(=O)CN(C)C(=O)c1cc(Cl)c(Cl)n1C,Percent Effect,"30.3 µM, […]",1.638%
NC(=O)N1CCC(C(=O)NC2CCc3nccn3C2)CC1 (stereo not given),Percent Effect,"30.3 µM, […]",-91.03%
C=Cc1cccc(CN2CCCn3nc(CNS(C)(=O)=O)cc3C2)c1,Percent Effect,"30.3 µM, […]",8.14%
Fc1cnc(N2C[C@@H](OCC3CCOCC3)[C@H]3OCCC[C@H]32)nc1.O=C(O)C(F)(F)F,Percent Effect,"30.3 µM, […]",63.79%
Fc1cnc(N2CCO[C@H]3[C@H](OCC4CCOCC4)CC[C@@H]32)nc1.O=C(O)C(F)(F)F,Percent Effect,"30.3 µM, […]",42.92%
O=C(O)C(F)(F)F.c1cnc(N2CCO[C@H]3[C@H](OCC4CCOCC4)CC[C@@H]32)nc1,Percent Effect,"30.3 µM, […]",26.14%
NC1CCCCN(Cc2ccccc2CS(=O)(=O)c2ccccc2)C1 (stereo not given),Percent Effect,"30.3 µM, […]",64.11%
O=S(=O)(Cc1ccccc1CN1CC[C@H](CO)[C@H](O)C1)c1ccccc1,Percent Effect,"30.3 µM, […]",22.14%
N[C@@H]1CCN(Cc2ccccc2CS(=O)(=O)c2ccccc2)C[C@H]1O,Percent Effect,"30.3 µM, […]",11.27%
Cc1cnn(C2CN(Cc3nc(-c4ccccn4)no3)C2)c1,Percent Effect,30 µM,-31.22%
O=S(=O)(c1ccccc1)N1CCN(CCn2ccnc2)CC1,Percent Effect,"30 µM, 30.03 µM",0.5728%
Cc1ccc(S(=O)(=O)N2CCN(CCCn3ccnc3)CC2)cc1,Percent Effect,"30.3 µM, […]",3.879%
O=S(=O)(c1ccccc1)N1CCCN(CCCn2ccnc2)CC1,Percent Effect,"30 µM, 30.03 µM",52.87%
CCc1cc(=O)[nH]c2nnc(SCC(=O)NC(C)C)n12,Percent Effect,"30.3 µM, […]",-15.02%
COc1ccc(C(=O)N2CC[C@@]3(O)CCCC[C@H]3C2)cc1OC,Percent Effect,"30.3 µM, […]",15.68%
Cc1ccc2cc(C3(O)CCN(C(=O)CSC(C)C)CC3)ccc2n1,Percent Effect,"30.3 µM, […]",27.25%
Cc1nc(C2CCCNC2)nc2c1CCCN2Cc1ccccn1.Cl.Cl (stereo not given),Percent Effect,"30.3 µM, […]",30.18%
CNc1cc(-c2ccccc2CN)c2cc[nH]c2n1,Percent Effect,"30.3 µM, […]",31.34%
CNc1cc(-c2ccc(COCCN)cc2)c2cc[nH]c2n1,Percent Effect,"30.3 µM, […]",-14.52%
CNc1cc(-c2cccc(CN)c2)c2cc[nH]c2n1,Percent Effect,"30.3 µM, […]",52.08%
